# PAX8 reporter – PAX8 transcriptional activity inhibition; inhibition, % at 12.6 µM; RMG-I TPO-luciferase reporter, SteadyGlo, 24 h; actives 1.2% (n = 360,000);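 active = mean replicate inhibition at least 60% with every replicate also reaching 60%; inconclusive = only one of the two criteria is met; inactive = mean below 60% and not all replicates reaching 60%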;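 also: luciferase light reporting Pax8 driven TPO promoter activity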
# LGR2 inh – blocks bursicon-induced cAMP signaling via Drosophila LGR2; AID 720647; HEK293 LGR2, CRE-luciferase, bursicon-stimulated, 4 h; actives 0.35% (n = 380,000); inhibition, % at 9.99 µM;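 active = drop in luminescence signal, shown as inhibition above about 50% in the replicate tests, limit read from the data, passing the limit was not always enough; inconclusive = probably only some replicates passing the limit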;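 also: agonist challenge used bursicon conditioned medium at about half maximal strength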
# TROY NFkB inh – TROY signaling inhibition; inhibition, % at 10 µM; AID 1347056; Q293 LMP1-TROYcd NF-kB luciferase reporter, 4 h; actives 0.98% (n = 360,000);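 active = compounds whose plate-normalised and pattern-corrected inhibition of the luciferase reporter signal at the single screening dose is 50% or more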
# EWS-Fli inh – blocks EWS/Fli oncoprotein-driven transcription. actives 0.67% (n = 350,000). AID 651661. inhibition, % at 12.6 µM. A673 NR0B1-luciferase reporter, viability-normalised;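 active = mean inhibition of at least 50% after viability correction, with every replicate also passing that limit; inconclusive = mean reaches 50% but only one of two replicates passes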;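 also: firefly luciferase signal divided by Alamar Blue viability fluorescence both relative to DMSO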
# TWEAK Fn14 block – blocks TWEAK-Fn14 interaction in a reporter cell assay. TWEAK-stimulated Fn14 reporter cells, luciferase luminescence, 8 h. inhibition, % at 10 µM. actives 2% (n = 360,000); in the data active = inhibition above about 50%
# A number is an active result; 0 = inactive; ? = inconclusive; - = no result shown. Only some compounds are listed: those with a hit (about 2.8% of all), similar ones and a draw of the others.
SMILES,PAX8 reporter,LGR2 inh,TROY NFkB inh,EWS-Fli inh,TWEAK Fn14 block
C[C@@H]1CCCCO[C@@H](CN(C)Cc2ccc(Cl)c(Cl)c2)[C@H](C)CN([C@@H](C)CO)C(=O)c2cc(NS(=O)(=O)c3cccs3)ccc2O1,71,0,-,0,-
CCC(=O)Nc1cccc(-c2ccc(N3CCC(C)CC3)nn2)c1,0,?,0,-,60.0
CN1CCCCN2[C@@H](CO)[C@H](c3ccc(-c4ccc(F)cc4)cc3)[C@@H]2C1,0,0,-,0,-
Cc1ncoc1C(=O)Nc1ncc([N+](=O)[O-])s1,0,0,0,0,50
Cc1ccc(Cn2ccsc2=NC(=O)COC(=O)c2ccc(NC(=O)CC#N)cc2)cc1,0,0,0,0,0
O=S(=O)(Nc1nc2ccccc2nc1N1CCc2ccccc2C1)c1ccc(Br)cc1,0,0,0,-,78.1
Cc1ccc(NC(=O)CN2C(=O)C3CCCCN3C(=O)c3ccccc32)cc1 (configuration not stated),-,0,-,-,53
CCN(C[C@H]1N[C@@](CC)(C(=O)OC)[C@H]2C(=O)N(Cc3ccccc3)C(=O)[C@@H]12)C(=O)c1ccc(C(C)(C)C)cc1,82,0,0,0,0
C[C@H](CO)N1C[C@H](C)[C@@H](CN(C)C(=O)Nc2cccc(F)c2)Oc2cc(C#CC3(O)CCCC3)ccc2S1(=O)=O,-,0,-,0,-
CN1C(=O)NC(c2ccccc2)C2=C1CN(c1ccc3ccccc3c1)C2=O (configuration not stated),-,-,53,-,0
O=C(OCc1ccc(COC(=O)c2ccc(O)cc2)cc1)c1ccc(O)cc1,-,-,61,-,0
CN(C)c1ccc(C=Nc2ccc(N(C)C)cc2)cc1,-,-,0,-,0
Cc1ccccc1Cn1ccc(-c2ccc3c(c2)OCO3)n1,-,-,0,-,0
CC(=O)Oc1ccc(-c2nc3ccccc3c(=O)o2)cc1,0,0,0,0,0
Cc1ccc(S(=O)(=O)Nc2ccc3c(c2)C(=O)N([C@H](C)CO)C[C@@H](C)[C@H](CN(C)C(=O)Nc2cccc4ccccc24)OCCCC[C@@H](C)O3)cc1,79,0,-,0,-
O=C(Nc1cccc(S(=O)(=O)N2CCCCCC2)c1)c1ccc(Cl)nc1,0,0,0,0,0
CCC(=O)N1[C@@H]2Cn3c(ccc(C4=CCCC4)c3=O)[C@H]1[C@@H](C(=O)NCC1CCCCC1)[C@@H]2CO,0,0,-,0,-
COc1cc(OC)c2c(-c3cccc(-c4ccc(CO)cc4)c3)cc(=O)oc2c1,-,-,0,-,75
C[C@H](CO)N1C[C@H](C)[C@H](CN(C)C(=O)Nc2ccc(C(F)(F)F)cc2)OCCCC[C@H](C)Oc2ccc(NC(=O)NC3CCCCC3)cc2C1=O,0,55.1,-,0,-
O=C(CNC(=O)c1ccco1)Nc1ccc2c(c1)OCCO2,0,0,70.5,0,86.0
Cc1ccnc(NC(=O)COc2ccccc2[N+](=O)[O-])c1,0,0,0,0,51
COc1ccc(NC(=O)/C(C#N)=C\c2cc(C)n(-c3ccc(Oc4ccc([N+](=O)[O-])cn4)cc3)c2C)cc1,-,0,0,-,0
C[C@@H]1CCCCO[C@H](CN(C)Cc2ccc3c(c2)OCO3)[C@H](C)CN([C@H](C)CO)C(=O)c2cc(NC(=O)Nc3cccc4ccccc34)ccc2O1,0,0,-,0,-
O=C(CNC(=S)N(Cc1ccccc1F)C1CCCCC1)NCCCN1CCOCC1,0,0,0,0,84.5
COc1cccc(-c2ccc3c(c2)O[C@@H](CN(C)C)[C@@H](C)CN([C@@H](C)CO)S3(=O)=O)c1,-,0,-,0,-
SMILES,PAX8 reporter,LGR2 inh,TROY NFkB inh,EWS-Fli inh,TWEAK Fn14 block
COc1cccc(-c2nc3ccccc3s2)c1,-,-,0,-,0
CCCCn1c2c(c(=N)c3ccccc31)CCC2,0,0,0,0,0
O=C(Nc1ccc(Cl)cc1)N1C[C@H]2[C@@H](c3ccccc31)[C@@H](CO)N2CC1CCCCC1,0,0,-,0,-
CC(C)(C)/C(O)=C/c1nc2ccccc2[nH]c1=O,0,0,82,-,75
CCOC(=O)c1c(C)[nH]c(C(=O)N/N=C/c2ccc(Br)cc2)c1C,0,0,0,-,55
COc1ccc2cc(C(=O)/C=C/c3cc(OC)c(OC)c(OC)c3)ccc2c1,0,0,0,0,0
CO[C@H]1CN(C)C(=O)c2ccc(NC(=O)C3CC3)cc2OC[C@@H](C)N(C(=O)C2CCOCC2)C[C@@H]1C,0,0,-,0,-
CO[C@@H]1CN(C)C(=O)c2ccc(NC(=O)c3ccno3)cc2OC[C@@H](C)N(S(C)(=O)=O)C[C@H]1C,-,0,-,0,-
COc1cc(C2Oc3ccccc3C=C2[N+](=O)[O-])cc(OC)c1OC (configuration not stated),0,0,0,52.2,0
COc1ccc(/C=C2\SC(=O)N(CC(=O)Nc3cccc(C)c3)C2=O)cc1O,0,0,0,72.0,0
O=C(NC(=S)Nc1ccccc1N1CCCC1)c1ccc([N+](=O)[O-])cc1,0,0,0,-,0

# Compound activity (PubChem)
